Assay [1] addresses Rho-associated protein kinase 2 (Homo sapiens) (UniProt O75116). To be noted: at 1 µM.
Assay [2] has the same target. Particulars: at 10 µM.
The target in assay [3] is Proto-oncogene tyrosine-protein kinase receptor Ret (Homo sapiens) (UniProt P07949). To be noted: at 1 µM.
The target is the same in assay [4]. Particulars: at 10 µM.
The target in assay [5] is Macrophage-stimulating protein receptor (Homo sapiens) (UniProt Q04912). Particulars: at 1 µM.
The target is the same in assay [6]. Particulars: at 10 µM.
For assay [7], the target named is Proto-oncogene tyrosine-protein kinase ROS (Homo sapiens) (UniProt P08922). To be noted: at 1 µM.
Assay [8] shares this target. To be noted: at 10 µM.
Assay [9] concerns the target T1, Tyrosine-protein kinase receptor TYRO3 (Homo sapiens) (UniProt Q06418).
T1 sequence (whole entry): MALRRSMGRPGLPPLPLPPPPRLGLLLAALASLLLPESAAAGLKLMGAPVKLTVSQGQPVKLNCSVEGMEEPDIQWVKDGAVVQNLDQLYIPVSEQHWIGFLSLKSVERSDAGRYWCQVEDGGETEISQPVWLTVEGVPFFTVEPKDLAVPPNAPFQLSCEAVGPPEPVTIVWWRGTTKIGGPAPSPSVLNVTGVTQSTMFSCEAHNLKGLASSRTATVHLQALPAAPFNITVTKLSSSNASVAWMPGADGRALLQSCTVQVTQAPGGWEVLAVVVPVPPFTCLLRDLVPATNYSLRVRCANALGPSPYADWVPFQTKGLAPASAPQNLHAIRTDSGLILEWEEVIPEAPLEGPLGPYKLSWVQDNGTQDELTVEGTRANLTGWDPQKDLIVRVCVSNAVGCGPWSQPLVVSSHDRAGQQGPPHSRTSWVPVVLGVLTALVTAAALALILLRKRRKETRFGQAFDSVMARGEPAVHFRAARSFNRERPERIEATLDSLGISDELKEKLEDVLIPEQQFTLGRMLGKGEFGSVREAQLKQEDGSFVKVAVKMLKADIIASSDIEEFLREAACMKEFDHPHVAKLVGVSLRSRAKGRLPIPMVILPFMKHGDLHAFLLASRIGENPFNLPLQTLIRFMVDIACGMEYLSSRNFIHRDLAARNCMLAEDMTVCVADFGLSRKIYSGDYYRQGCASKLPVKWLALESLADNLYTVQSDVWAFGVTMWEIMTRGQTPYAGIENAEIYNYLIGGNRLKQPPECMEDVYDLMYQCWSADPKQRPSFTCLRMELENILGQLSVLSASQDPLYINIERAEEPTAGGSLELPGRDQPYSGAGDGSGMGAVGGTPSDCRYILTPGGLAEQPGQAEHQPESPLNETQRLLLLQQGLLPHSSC
Particulars: at 1 µM.

Assay [10] addresses T1, Tyrosine-protein kinase receptor TYRO3 (Homo sapiens). To be noted: at 10 µM.
Assay [11] addresses Ribosomal protein S6 kinase alpha-1 (Homo sapiens) (UniProt Q15418). Particulars: at 1 µM.
The target is the same in assay [12]. Particulars: at 10 µM.
Assay [13] concerns the target Ribosomal protein S6 kinase alpha-3 (Homo sapiens) (UniProt P51812). Particulars: at 1 µM.
Assay [14] has the same target. To be noted: at 10 µM.
The target in assay [15] is Ribosomal protein S6 kinase alpha-2 (Homo sapiens) (UniProt Q15349). To be noted: at 1 µM.
Assay [16] has the same target. Particulars: at 10 µM.
The target in assay [17] is Ribosomal protein S6 kinase alpha-6 (Homo sapiens) (UniProt Q9UK32). Particulars: at 1 µM.
For assay [18] the target is unchanged. To be noted: at 10 µM.
Assay [19] concerns the target Mitogen-activated protein kinase 14 (Homo sapiens) (UniProt Q16539). Particulars: at 1 µM.
Assay [20] has the same target. Particulars: at 10 µM.

We go through 16 compounds from ChEMBL document CHEMBL2218924, “A broad activity screen in support of a chemogenomic map for kinase signalling research and drug discovery” (Biochem J, 2013).

SMILES strings stand for the structures.

Sequence of Ribosomal protein S6 kinase alpha-1 (Homo sapiens) (Q15418 whole entry): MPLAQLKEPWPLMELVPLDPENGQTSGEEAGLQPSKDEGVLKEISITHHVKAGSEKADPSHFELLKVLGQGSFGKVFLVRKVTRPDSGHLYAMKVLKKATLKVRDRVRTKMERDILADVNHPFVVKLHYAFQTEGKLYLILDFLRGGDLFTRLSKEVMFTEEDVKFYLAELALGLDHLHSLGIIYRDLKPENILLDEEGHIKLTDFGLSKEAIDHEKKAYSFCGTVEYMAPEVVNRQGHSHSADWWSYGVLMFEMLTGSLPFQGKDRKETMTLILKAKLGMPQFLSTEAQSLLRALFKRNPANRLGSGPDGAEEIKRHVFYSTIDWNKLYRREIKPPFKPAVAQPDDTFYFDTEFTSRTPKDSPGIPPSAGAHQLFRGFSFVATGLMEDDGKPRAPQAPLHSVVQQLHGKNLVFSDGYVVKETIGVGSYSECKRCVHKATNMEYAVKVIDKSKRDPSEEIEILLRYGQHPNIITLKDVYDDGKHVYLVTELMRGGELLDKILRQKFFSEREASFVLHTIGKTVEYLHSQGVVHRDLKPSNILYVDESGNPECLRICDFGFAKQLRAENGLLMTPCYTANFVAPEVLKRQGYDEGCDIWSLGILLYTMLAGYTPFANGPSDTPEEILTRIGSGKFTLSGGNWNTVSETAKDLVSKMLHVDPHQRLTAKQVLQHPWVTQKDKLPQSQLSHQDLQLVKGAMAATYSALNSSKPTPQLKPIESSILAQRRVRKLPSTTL
Sequence of Proto-oncogene tyrosine-protein kinase receptor Ret (Homo sapiens) (P07949 whole entry): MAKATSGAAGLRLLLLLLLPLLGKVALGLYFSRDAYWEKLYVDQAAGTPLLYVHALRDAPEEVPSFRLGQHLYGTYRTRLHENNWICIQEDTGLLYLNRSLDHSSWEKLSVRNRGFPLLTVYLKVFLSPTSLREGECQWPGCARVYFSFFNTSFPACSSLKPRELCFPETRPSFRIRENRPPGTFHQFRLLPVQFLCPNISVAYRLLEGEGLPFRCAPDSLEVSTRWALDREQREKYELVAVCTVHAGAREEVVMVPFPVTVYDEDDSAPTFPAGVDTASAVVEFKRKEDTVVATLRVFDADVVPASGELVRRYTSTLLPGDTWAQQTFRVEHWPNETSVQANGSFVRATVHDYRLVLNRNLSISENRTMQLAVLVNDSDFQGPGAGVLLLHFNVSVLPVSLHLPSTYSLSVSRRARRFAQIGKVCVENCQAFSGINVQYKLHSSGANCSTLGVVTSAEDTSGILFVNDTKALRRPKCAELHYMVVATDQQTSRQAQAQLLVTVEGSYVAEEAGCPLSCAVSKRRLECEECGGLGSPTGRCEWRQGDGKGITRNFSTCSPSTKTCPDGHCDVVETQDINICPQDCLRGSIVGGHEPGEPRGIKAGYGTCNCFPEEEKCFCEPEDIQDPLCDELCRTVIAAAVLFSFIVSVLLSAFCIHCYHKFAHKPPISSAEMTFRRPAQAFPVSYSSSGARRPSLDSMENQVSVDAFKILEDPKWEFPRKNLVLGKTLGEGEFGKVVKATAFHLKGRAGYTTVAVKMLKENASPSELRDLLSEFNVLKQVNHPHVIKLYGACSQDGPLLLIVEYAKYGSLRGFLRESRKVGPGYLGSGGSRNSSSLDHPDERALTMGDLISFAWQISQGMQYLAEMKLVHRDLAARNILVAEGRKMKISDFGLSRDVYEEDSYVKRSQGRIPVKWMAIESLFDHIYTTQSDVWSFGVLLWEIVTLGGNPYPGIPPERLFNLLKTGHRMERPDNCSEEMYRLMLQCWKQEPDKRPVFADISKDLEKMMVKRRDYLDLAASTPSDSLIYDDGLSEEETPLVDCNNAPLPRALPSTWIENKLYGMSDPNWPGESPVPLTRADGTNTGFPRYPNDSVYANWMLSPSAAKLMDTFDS
Sequence of Ribosomal protein S6 kinase alpha-6 (Homo sapiens) (Q9UK32 whole entry): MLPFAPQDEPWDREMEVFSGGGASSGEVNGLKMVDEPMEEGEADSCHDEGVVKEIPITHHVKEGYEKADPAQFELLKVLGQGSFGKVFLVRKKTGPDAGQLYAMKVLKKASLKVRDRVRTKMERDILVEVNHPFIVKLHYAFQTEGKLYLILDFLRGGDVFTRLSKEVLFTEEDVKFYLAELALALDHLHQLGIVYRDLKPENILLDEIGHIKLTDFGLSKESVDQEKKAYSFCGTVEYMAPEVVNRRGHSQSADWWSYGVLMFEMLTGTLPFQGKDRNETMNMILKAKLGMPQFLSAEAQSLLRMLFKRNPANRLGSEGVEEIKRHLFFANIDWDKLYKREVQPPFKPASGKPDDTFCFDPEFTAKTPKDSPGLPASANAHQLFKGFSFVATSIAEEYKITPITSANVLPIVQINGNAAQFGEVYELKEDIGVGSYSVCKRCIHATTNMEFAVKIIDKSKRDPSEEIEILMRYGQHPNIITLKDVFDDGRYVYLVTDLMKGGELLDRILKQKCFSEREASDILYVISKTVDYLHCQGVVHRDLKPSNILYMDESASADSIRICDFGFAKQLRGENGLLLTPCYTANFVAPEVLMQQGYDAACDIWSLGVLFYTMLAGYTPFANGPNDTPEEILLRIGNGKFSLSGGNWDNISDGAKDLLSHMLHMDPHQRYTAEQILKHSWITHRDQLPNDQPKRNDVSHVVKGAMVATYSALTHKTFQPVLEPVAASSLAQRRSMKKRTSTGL
Sequence of Proto-oncogene tyrosine-protein kinase ROS (Homo sapiens) (P08922 whole entry): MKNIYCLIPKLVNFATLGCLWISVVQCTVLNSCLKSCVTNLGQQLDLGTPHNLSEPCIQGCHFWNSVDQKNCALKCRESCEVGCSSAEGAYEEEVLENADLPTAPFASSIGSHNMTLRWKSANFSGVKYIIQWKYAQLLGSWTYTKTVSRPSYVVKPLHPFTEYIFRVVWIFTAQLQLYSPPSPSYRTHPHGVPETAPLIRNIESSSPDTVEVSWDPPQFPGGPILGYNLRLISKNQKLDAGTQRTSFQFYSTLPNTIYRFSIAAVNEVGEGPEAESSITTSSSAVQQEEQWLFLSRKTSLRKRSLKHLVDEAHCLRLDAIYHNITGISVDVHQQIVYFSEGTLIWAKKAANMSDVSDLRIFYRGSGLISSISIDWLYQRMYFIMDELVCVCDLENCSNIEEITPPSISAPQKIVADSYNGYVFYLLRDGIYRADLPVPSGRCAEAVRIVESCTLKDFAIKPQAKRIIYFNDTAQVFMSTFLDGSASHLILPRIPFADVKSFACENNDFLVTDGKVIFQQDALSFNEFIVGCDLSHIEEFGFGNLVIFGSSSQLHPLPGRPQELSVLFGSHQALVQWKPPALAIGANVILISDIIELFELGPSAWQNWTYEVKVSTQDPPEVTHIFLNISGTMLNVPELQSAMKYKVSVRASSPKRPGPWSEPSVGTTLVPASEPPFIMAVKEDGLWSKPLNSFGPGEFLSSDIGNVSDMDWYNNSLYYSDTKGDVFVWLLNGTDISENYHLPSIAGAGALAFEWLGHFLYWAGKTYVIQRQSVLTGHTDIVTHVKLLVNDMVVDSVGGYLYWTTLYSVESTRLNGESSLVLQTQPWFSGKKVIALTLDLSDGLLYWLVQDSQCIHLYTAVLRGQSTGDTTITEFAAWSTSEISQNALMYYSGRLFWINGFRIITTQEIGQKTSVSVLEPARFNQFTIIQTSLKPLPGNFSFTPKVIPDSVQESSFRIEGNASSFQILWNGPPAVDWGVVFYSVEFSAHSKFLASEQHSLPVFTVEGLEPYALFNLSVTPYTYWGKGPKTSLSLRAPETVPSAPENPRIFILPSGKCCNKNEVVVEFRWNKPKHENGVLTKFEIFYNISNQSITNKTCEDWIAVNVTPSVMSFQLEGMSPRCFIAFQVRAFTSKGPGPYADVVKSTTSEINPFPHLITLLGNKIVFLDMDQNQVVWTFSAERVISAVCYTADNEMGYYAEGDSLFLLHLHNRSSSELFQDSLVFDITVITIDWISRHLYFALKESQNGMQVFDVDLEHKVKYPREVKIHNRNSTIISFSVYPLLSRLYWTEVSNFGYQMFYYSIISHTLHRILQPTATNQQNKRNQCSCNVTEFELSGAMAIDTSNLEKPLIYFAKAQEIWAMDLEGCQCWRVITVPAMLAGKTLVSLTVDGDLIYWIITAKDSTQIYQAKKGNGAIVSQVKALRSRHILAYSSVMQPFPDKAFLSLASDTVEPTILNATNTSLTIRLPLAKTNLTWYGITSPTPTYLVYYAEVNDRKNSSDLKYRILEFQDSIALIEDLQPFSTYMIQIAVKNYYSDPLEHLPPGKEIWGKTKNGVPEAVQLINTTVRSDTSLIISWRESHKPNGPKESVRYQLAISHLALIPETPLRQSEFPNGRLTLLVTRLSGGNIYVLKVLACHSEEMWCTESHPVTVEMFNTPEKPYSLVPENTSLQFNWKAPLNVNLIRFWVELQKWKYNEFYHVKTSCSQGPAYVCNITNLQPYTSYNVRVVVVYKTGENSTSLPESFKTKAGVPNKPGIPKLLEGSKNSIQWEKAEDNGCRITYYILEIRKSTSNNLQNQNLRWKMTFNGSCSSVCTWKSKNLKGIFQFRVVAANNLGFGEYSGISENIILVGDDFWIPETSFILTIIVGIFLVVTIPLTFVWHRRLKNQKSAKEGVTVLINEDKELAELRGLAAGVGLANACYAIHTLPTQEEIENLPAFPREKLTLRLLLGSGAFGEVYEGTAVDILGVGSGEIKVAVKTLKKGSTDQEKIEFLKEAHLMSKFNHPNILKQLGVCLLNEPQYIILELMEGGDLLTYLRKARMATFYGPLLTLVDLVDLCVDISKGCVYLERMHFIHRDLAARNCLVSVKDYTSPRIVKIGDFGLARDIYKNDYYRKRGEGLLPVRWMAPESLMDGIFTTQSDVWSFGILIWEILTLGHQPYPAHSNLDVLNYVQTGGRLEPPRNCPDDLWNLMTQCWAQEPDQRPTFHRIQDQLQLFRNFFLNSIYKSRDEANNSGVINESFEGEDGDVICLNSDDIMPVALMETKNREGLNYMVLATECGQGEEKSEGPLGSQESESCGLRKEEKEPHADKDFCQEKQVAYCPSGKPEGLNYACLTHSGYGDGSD

For the compound `Nc1ncnc2c1c(-c1ccc(Oc3ccccc3)cc1)cn2C1CCCC1`, the residual activity was 90% in [1]; 70% in assay [2]; 0% in [3]; -1% in assay [4]; 92% in assay [5]; 55% in [6]. The residual activity amounted to 88% in assay [7]; 82% in [8]; 59% in assay [9]; 14% in assay [10]; 123% in assay [11]; 39% in [12]. Also, the residual activity in [13] stood at 65%; in assay [14] it was 37%; in assay [15], 106%; in assay [16], 69%; in assay [17], 91%; in [18] it was 76%. Besides, the residual activity in assay [19] stood at 86%; in [20], 63%.

In the case of `NC(=O)Nc1sc(-c2ccc(F)cc2)cc1C(N)=O`, the residual activity in assay [1] was 89%; in assay [2], 53%; in assay [3] it was 30%; in [4] it was 1%; in assay [5], 73%; in [6], 56%. The residual activity was 91% in assay [7]; 94% in [8]; 91% in assay [9]; 41% in assay [10]; 85% in [11]; 33% in assay [12]. Further, the residual activity is 33% in assay [13]; 9% in assay [14]; 30% in assay [15]; 7% in [16]; 91% in assay [19]; 77% in [20].

On to `COc1cc2ncnc(Nc3cccc(Cl)c3)c2cc1OC`, for which the residual activity in assay [1] was 103%; in assay [2] it was 87%; in assay [3], 39%; in assay [4], 6%; in assay [5], 116%; in assay [6], 83%. Moreover, the residual activity was 100% in [7]; 105% in [8]; 62% in assay [9]; 15% in [10]; 102% in assay [13]; 59% in [14]. Besides, the residual activity in assay [15] turned out to be 87%; in assay [16], 47%; in assay [17], 123%; in assay [18], 64%; in [19], 56%; in assay [20] it was 25%.

For `O=S(=O)(c1cccc2cnccc12)N1CCCNCC1`, the residual activity in assay [1] was 25%; in [2], 4%; in [3], 53%; in assay [4] it was 39%; in assay [10], 123%; in assay [11], 84%. Moreover, the residual activity in [12] was found to be 47%; in assay [17], 85%; in assay [18], 49%.

On to `CCCCc1c(-c2ccc(OC)cc2)[nH]c2nccnc12`, for which the residual activity in assay [1] amounted to 79%; in assay [3], 45%; in assay [4], 63%; in [5] it was 85%; in [6] it was 103%; in assay [8], 88%. In addition, the residual activity in [9] came out at 107%; in [10] it was 105%; in assay [11], 122%; in assay [12] it was 109%; in [13], 55%; in assay [14], 52%. In addition, the residual activity in [15] was 70%; in assay [16], 70%; in assay [17], 89%; in [18], 100%.

With `NCCNc1ncc(C(N)=O)c(Nc2cccc(C(F)(F)F)c2)n1`, the residual activity in assay [11] amounted to 116%; in assay [12], 59%; in [14], 35%; in [15], 82%; in [16], 29%.

For the compound `CCN(CC)CCNC(=O)c1c(C)[nH]c(/C=C2\C(=O)Nc3ccc(Cl)cc32)c1C`, the residual activity in [3] is -1%; in assay [4], -1%; in [6] it was 40%; in [9], 24%; in assay [10] it was -1%; in [11] it was 11%. The residual activity in [12] amounted to 2%; in assay [13] it was 11%; in assay [14], 1%; in assay [15], 9%; in [16], 1%; in [17], 14%. The residual activity in [18] is 9%; in assay [19] it was 82%; in assay [20], 52%.

For the compound `Oc1cccc(-c2nc(N3CCOCC3)c3oc4ncccc4c3n2)c1`, the residual activity in assay [9] is 82%; in assay [10], 93%; in assay [11], 141%; in assay [12], 98%; in assay [13] it was 70%; in assay [14], 64%.

Regarding `O=C1NC(=O)C(c2cn(CCCO)c3ncccc23)=C1c1cnccn1`, the residual activity in assay [3] amounted to 82%; in [4] it was 81%; in [5], 66%; in assay [6], 58%; in assay [11], 98%; in assay [12] it was 99%. The residual activity in [13] stood at 41%; in assay [14], 45%; in assay [15] it was 63%; in [16], 55%; in assay [17], 83%; in [18], 65%. Moreover, the residual activity amounted to 82% in assay [19] and 92% in assay [20].

In the case of `O=C1Cc2c([nH]c3ccc([N+](=O)[O-])cc23)-c2ccccc2N1`, the residual activity in [3] stood at 103%; in assay [4], 79%; in [5], 100%; in assay [6], 108%; in [13], 56%; in assay [14], 34%. In addition, the residual activity in [15] came out at 38%; in assay [16] it was 22%; in [17], 64%; in [18] it was 38%.

Regarding `NC(=O)c1ccc(-c2nc(-c3ccc4c(c3)OCCO4)c(-c3ccccn3)[nH]2)cc1`, the residual activity in assay [5] stood at 94%; in [6] it was 86%; in assay [13] it was 56%; in [14] it was 53%; in [17], 90%; in assay [19], 77%. The residual activity in assay [20] worked out at 37%.

On to `O=c1c(-c2ccc(F)cc2)c(-c2ccncc2)[nH]n1-c1ccc(Cl)cc1`, for which the residual activity in [4] amounted to 55%; in assay [5] it was 78%; in assay [6], 80%; in assay [19] it was 3%; in assay [20], 0%.

Regarding `O=c1cc(N2CCNCC2)oc2c(-c3ccccc3)cccc12`, the residual activity in [2] amounted to 80%; in [5], 76%; in assay [6] it was 58%; in [7], 97%; in assay [8], 91%; in assay [9], 94%. The residual activity in assay [10] is 96%; in assay [11], 124%; in assay [12], 96%; in assay [13], 51%; in [14], 36%; in assay [16], 104%. Further, the residual activity in [18] came out at 89%; in assay [19], 101%; in [20] it was 98%.

With `COc1cc2c(cc1OC)-c1n[nH]c(Nc3cccc(F)c3)c1C2`, the residual activity in [3] was found to be 64%; in [4] it was 19%; in assay [6], 68%; in [10], 50%; in assay [11], 112%; in assay [12], 79%. Further, the residual activity in [13] came to 63%; in assay [14], 39%; in assay [16], 63%; in assay [17], 105%; in [19], 69%; in assay [20], 44%.

In the case of `N#C/C(=C1/Nc2ccccc2S1)c1ccnc(NCCc2cccnc2)n1`, the residual activity in [3] amounted to 63%; in assay [4] it was 47%; in [5], 84%; in assay [6] it was 46%; in assay [9], 97%; in assay [10], 74%. Also, the residual activity in [17] came out at 63%; in assay [18], 63%; in assay [19] it was 76%; in assay [20] it was 41%.

With `COc1cc2nccc(Oc3ccc(NC(=O)Nc4cc(C)on4)c(Cl)c3)c2cc1OC`, the residual activity is 0% in assay [3]; -1% in assay [4]; 31% in [5]; 3% in assay [6]; 24% in assay [7]; 16% in [8]. Also, the residual activity in assay [9] came out at 10%; in [10], 8%; in [11], 105%; in assay [12], 77%; in assay [13], 60%; in assay [14] it was 35%. Also, the residual activity in [17] is 99%.
